Measured values published in the supplement of paper PMC8728848.
Many of the other results were omitted from the sample, so the strongest signals are more common in it than they were.

Columns and labels:
Assay in all cases: glycan array binding signal (z-score within array); higher = stronger binding
Details in all cases: glycan notation: IUPAC condensed, linker removed
[1] = target: Fuc(a1-2)Gal(b1-3)GlcNAc(b1-2)Man(a1-3)[Fuc(a1-2)Gal(b1-3)GlcNAc(b1-2)Man(a1-6)]Man(b1-4)GlcNAc(b1-4)GlcNAc
How it was run: (§1)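 Glycan array data were curated from 3228 arrays in the Consortium for Functional Glycomics database and kept only where the protein sequence was available. Glycan names were converted to IUPAC-condensed notation, and columns mapping to the same glycan were averaged. The binding signal is a within-array Z-score, averaged across arrays of the same protein sequence at different concentrations or buffers and across linkers. Negative Z-scores can be read as non-binding.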

[2] = target: Fuc(a1-2)Gal(b1-4)GlcNAc(b1-2)Man(a1-3)[Fuc(a1-2)Gal(b1-4)GlcNAc(b1-2)Man(a1-6)]Man(b1-4)GlcNAc(b1-4)GlcNAc
How it was run: as §1

[3] = target: Fuc(a1-2)Gal(b1-4)GlcNAc(b1-2)Man(a1-3)[Fuc(a1-2)Gal(b1-4)GlcNAc(b1-2)Man(a1-6)]Man(b1-4)GlcNAc(b1-4)[Fuc(a1-6)]GlcNAc
How it was run: as §1

[4] = target: Fuc(a1-2)Gal(b1-4)GlcNAc(b1-2)[Fuc(a1-2)Gal(b1-4)GlcNAc(b1-4)]Man(a1-3)[Fuc(a1-2)Gal(b1-4)GlcNAc(b1-2)Man(a1-6)]Man(b1-4)GlcNAc(b1-4)GlcNAc
How it was run: as §1

[5] = target: Fuc(a1-2)Gal(b1-4)[Fuc(a1-3)]GlcNAc
How it was run: as §1

[6] = target: Fuc(a1-2)Gal6S(b1-4)Glc6S
How it was run: as §1

[7] = target: Fuc(a1-2)[Gal(a1-3)]Gal(b1-4)GlcNAc(b1-3)[Fuc(a1-2)[Gal(a1-3)]Gal(b1-4)GlcNAc(b1-6)]GalNAc
How it was run: as §1

[8] = target: Fuc(a1-2)[GalNAc(a1-3)]Gal(b1-4)GlcNAc(b1-3)GalNAc
How it was run: as §1

[9] = target: Fuc(a1-2)[GalNAc(a1-4)]Gal(b1-4)GlcNAc
How it was run: as §1

[10] = target: Fuc(a1-3)[Gal(b1-4)]GlcNAc(b1-2)Man(a1-3)[Fuc(a1-3)[Gal(b1-4)]GlcNAc(b1-2)Man(a1-6)]Man(b1-4)GlcNAc(b1-4)GlcNAc
How it was run: as §1

Gal(a1-3)Gal(b1-3)GlcNAc = target: Gal(a1-3)Gal(b1-3)GlcNAc
How it was run: as §1

[11] = target: Gal(a1-3)Gal(b1-3)GlcNAc(b1-2)Man(a1-3)[Gal(a1-3)Gal(b1-3)GlcNAc(b1-2)Man(a1-6)]Man(b1-4)GlcNAc(b1-4)GlcNAc
How it was run: as §1

[12] = target: Gal(a1-3)Gal(b1-3)GlcNAc(b1-6)GalNAc
How it was run: as §1

[13] = target: Gal(a1-3)Gal(b1-3)[Fuc(a1-4)]GlcNAc(b1-2)Man(a1-3)[Gal(a1-3)Gal(b1-3)[Fuc(a1-4)]GlcNAc(b1-2)Man(a1-6)]Man(b1-4)GlcNAc(b1-4)GlcNAc
How it was run: as §1

Gal(a1-3)Gal(b1-4)GlcNAc = target: Gal(a1-3)Gal(b1-4)GlcNAc
How it was run: as §1

[14] = target: Gal(a1-3)Gal(b1-4)GlcNAc(b1-3)GalNAc
How it was run: as §1

[15] = target: Gal(a1-4)Gal(b1-3)GlcNAc(b1-2)Man(a1-3)[Gal(a1-4)Gal(b1-3)GlcNAc(b1-2)Man(a1-6)]Man(b1-4)GlcNAc(b1-4)GlcNAc
How it was run: as §1

[16] = target: Gal(b1-3)GalNAc(a1-3)[Fuc(a1-2)]Gal(b1-4)GlcNAc
How it was run: as §1

[17] = target: Gal(b1-3)GalNAc(b1-4)[Neu5Ac(a2-3)]Gal(b1-4)Glc
How it was run: as §1

[18] = target: Gal(b1-3)GlcNAc(b1-3)Gal(b1-4)GlcNAc(b1-3)Gal(b1-4)GlcNAc(b1-2)[Gal(b1-3)GlcNAc(b1-3)Gal(b1-4)GlcNAc(b1-3)Gal(b1-4)GlcNAc(b1-6)]Man(a1-6)[Gal(b1-3)GlcNAc(b1-3)Gal(b1-4)GlcNAc(b1-3)Gal(b1-4)GlcNAc(b1-2)Man(a1-3)]Man(b1-4)GlcNAc(b1-4)[Fuc(a1-6)]GlcNAc
How it was run: as §1

[19] = target: Gal(b1-3)[Fuc(a1-4)]GlcNAc(b1-6)GalNAc
How it was run: as §1

[20] = target: Gal(b1-3)[Neu5Ac(b2-6)]GalNAc
How it was run: as §1

[21] = target: Gal(b1-4)GlcNAc(b1-2)Man(a1-3)[Gal(b1-4)GlcNAc(b1-2)Man(a1-6)][Gal(b1-4)GlcNAc(b1-4)]Man(b1-4)GlcNAc(b1-4)[Fuc(a1-6)]GlcNAc
How it was run: as §1

[22] = target: Gal(b1-4)GlcNAc(b1-3)Gal(b1-4)Glc
How it was run: as §1

[23] = target: Gal(b1-4)GlcNAc(b1-3)Gal(b1-4)GlcNAc(b1-3)Gal(b1-4)GlcNAc(b1-2)Man(a1-3)[Gal(b1-4)GlcNAc(b1-3)Gal(b1-4)GlcNAc(b1-3)Gal(b1-4)GlcNAc(b1-2)Man(a1-6)]Man(b1-4)GlcNAc(b1-4)GlcNAc
How it was run: as §1

[24] = target: Gal(b1-4)GlcNAc(b1-3)Gal(b1-4)GlcNAc(b1-3)Gal(b1-4)GlcNAc(b1-3)Gal(b1-4)GlcNAc(b1-2)Man(a1-3)[Gal(b1-4)GlcNAc(b1-3)Gal(b1-4)GlcNAc(b1-3)Gal(b1-4)GlcNAc(b1-3)Gal(b1-4)GlcNAc(b1-2)Man(a1-6)]Man(b1-4)GlcNAc(b1-4)GlcNAc
How it was run: as §1

[25] = target: Gal(b1-4)GlcNAc(b1-3)Gal(b1-4)GlcNAc(b1-3)Gal(b1-4)GlcNAc(b1-3)Gal(b1-4)GlcNAc(b1-3)Gal(b1-4)GlcNAc(b1-2)Man(a1-3)[Gal(b1-4)GlcNAc(b1-3)Gal(b1-4)GlcNAc(b1-3)Gal(b1-4)GlcNAc(b1-3)Gal(b1-4)GlcNAc(b1-3)Gal(b1-4)GlcNAc(b1-2)Man(a1-6)]Man(b1-4)GlcNAc(b1-4)GlcNAc
How it was run: as §1

[26] = target: Gal(b1-4)GlcNAc(b1-3)Gal(b1-4)GlcNAc(b1-6)[Gal(b1-3)]GalNAc
How it was run: as §1

[27] = target: Gal(b1-4)GlcNAc(b1-6)[Gal(b1-3)]GalNAc
How it was run: as §1

Gal3S4S(b1-4)GlcNAc = target: Gal3S4S(b1-4)GlcNAc
How it was run: as §1

B1: PX9937I-bfa-538-26-538 (Bacteroides fragilis) (protein)
chain: DKLDLSPIDYYGSGSYWKTEAQATAYIDGIHKHLRDAAWQHTITFGELRGGRFITGASSDGMGVSNGDIILQNFDETHTGVSKFGDLFGRITNLNLFIARVTDATYLSDEMKNFYLGEVYGLRAFYYFDLYRIYGGVPLRLTADVVEGVIDPNKLYMARSTPKEVMTQIKSDLNKSMEYFGNMNDFDPYKRGKKVYWSKAATECLMGEVYLWTSKVTTGDDVANPADLTIAKTHLESVLNNYNLKMLDDFSQVFNAKNKANDEIIFAIRFLEGEATNSNGTFTYNVGTGSTKNRYQANGEVFGDALDIQNTGNQTYEYNKAVYQNFDDADTRKEATFIASYNKDGKTGELSLYGTHVRKNIGYVNAQGARVYCGDYIFYRLPWVYLTLAEIANMEGDNAAVAKYINLVRKRAYGNAWDETLYAYPETADFTTNELAILHEKDKEFIQEGQRWWDLRRMTLTKGGTPLVFCKEGSLLGDAPILNKSTEAHKLLWPIEKTMLNKDPALEQTPGYK
glycan array binding signal (z-score) [1]: 5.41
glycan array binding signal (z-score) [2]: 3.93
glycan array binding signal (z-score) [3]: 1.57
glycan array binding signal (z-score) [4]: 1.02
glycan array binding signal (z-score) [5]: -0.821
glycan array binding signal (z-score) [6]: 2.55
glycan array binding signal (z-score) [7]: -0.413
glycan array binding signal (z-score) [8]: -0.541
glycan array binding signal (z-score) [9]: 1.66
glycan array binding signal (z-score) [10]: 3.92
glycan array binding signal (z-score) (Gal(a1-3)Gal(b1-3)GlcNAc): 0.142
glycan array binding signal (z-score) [11]: 0.317
glycan array binding signal (z-score) [12]: 0.142
glycan array binding signal (z-score) [13]: 3.11
glycan array binding signal (z-score) (Gal(a1-3)Gal(b1-4)GlcNAc): -0.994
glycan array binding signal (z-score) [14]: -1.27
glycan array binding signal (z-score) [15]: 4.73
glycan array binding signal (z-score) [16]: -0.45
glycan array binding signal (z-score) [17]: -0.928
glycan array binding signal (z-score) [18]: 2.69
glycan array binding signal (z-score) [19]: 2.39
glycan array binding signal (z-score) [20]: -0.133
glycan array binding signal (z-score) [21]: 1.11
glycan array binding signal (z-score) [22]: 0.127
glycan array binding signal (z-score) [23]: 6.36
glycan array binding signal (z-score) [24]: 1.43
glycan array binding signal (z-score) [25]: 1.74
glycan array binding signal (z-score) [26]: 3.46
glycan array binding signal (z-score) [27]: -0.735
glycan array binding signal (z-score) (Gal3S4S(b1-4)GlcNAc): 0.428
